# Laboratory results from ChEMBL document CHEMBL3988442, “University of Dundee, Small-Polar-MMV Screening Library” (2021).
# For some of these results: Results with a measured potency or affinity are listed apart.
# What was measured:
# Parameters in all cases: scale not given: direction of the effect not stated beside the values
# [1] = target: Protein translocase subunit SecA (Escherichia coli (strain K12)) (UniProt P10408); test: Assay to Identify E. coli SecA ATPase Inhibitors; type: functional; details: 30 µM
# [2] = target: T1, Ubiquitin-activating enzyme e1, putative (Leishmania donovani (strain BPK282A1)) (UniProt E9BSI1); test: Leishmania donovani Ubiquitin Activating Enzyme (LdE1); type: functional; details: 30 µM
# T1 sequence (whole entry): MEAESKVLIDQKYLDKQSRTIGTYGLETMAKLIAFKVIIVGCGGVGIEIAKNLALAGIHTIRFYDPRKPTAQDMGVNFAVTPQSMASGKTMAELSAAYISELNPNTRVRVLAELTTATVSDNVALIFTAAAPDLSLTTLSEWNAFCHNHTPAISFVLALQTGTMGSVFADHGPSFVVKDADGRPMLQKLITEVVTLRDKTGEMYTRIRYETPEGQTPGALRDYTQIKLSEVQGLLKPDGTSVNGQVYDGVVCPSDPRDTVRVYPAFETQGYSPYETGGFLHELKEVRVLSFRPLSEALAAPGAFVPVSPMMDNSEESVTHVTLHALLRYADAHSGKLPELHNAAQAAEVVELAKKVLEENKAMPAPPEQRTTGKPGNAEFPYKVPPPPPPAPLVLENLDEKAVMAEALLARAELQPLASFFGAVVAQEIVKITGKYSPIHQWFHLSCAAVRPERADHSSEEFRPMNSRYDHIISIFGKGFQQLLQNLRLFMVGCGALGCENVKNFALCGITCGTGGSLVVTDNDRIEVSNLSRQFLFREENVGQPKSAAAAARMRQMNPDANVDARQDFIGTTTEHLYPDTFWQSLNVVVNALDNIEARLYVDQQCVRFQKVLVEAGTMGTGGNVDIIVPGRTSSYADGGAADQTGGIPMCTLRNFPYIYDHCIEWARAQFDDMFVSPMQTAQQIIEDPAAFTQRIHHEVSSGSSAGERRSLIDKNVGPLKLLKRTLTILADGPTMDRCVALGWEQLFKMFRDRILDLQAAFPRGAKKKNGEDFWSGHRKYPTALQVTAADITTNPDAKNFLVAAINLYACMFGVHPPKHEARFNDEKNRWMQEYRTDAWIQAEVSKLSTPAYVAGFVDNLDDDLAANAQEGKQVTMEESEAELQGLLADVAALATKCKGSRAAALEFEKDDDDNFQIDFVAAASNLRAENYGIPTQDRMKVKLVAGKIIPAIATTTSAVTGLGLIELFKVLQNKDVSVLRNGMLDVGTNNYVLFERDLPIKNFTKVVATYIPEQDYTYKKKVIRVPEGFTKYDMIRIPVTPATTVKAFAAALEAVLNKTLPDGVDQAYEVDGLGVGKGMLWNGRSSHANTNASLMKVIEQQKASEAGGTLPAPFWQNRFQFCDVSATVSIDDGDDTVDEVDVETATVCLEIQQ
# [3] = target: AMP-activated protein kinase, AMPK (Homo sapiens) (UniProt P54646+O43741+P54619+Q9UGJ0+Q9Y478+Q13131+Q9UGI9); test: AMP-dependent Kinase enzyme assay. An in vitro enzyme assay that detects ADP turnover that is directly proportional to AMPK activity. This uses naive AMPK that is activated during the assay with MK-8722; type: functional; details: 30 µM
# [4] = target: Sialic acid-binding Ig-like lectin 9 (Homo sapiens) (UniProt Q9Y336); test: Hs-Siglec9 ALPHAscreen SOP 20170721; details: 10 µM
# [5] = test system: Trypanosoma cruzi; test: Trypanosoma cruzi phosphomannomutase and mannose-1-phosphate guanylyltransferase assay; type: functional; details: 10 µM
# [6] = target: T2, Arginase-2, mitochondrial (Homo sapiens) (UniProt P78540); test: in vitro enzyme assay to detect the production of urea directly proportional to the activity of Arginase II; type: functional; details: 33.3 µM; note: in the data most compounds retested in dose-response had high values
# T2 sequence (whole entry): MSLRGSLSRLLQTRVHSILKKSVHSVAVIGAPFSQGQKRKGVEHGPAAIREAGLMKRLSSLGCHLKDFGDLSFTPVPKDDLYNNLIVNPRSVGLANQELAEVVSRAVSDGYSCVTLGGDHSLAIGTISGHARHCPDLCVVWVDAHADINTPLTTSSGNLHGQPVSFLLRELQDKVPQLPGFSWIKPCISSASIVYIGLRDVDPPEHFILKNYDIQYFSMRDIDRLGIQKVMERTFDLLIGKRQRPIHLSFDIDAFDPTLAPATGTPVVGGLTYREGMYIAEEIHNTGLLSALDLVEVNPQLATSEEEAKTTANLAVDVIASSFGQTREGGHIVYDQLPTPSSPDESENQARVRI
# [7] = target: T3, Proteasome subunit beta (Trypanosoma cruzi) (UniProt O96673); test: Trypanosoma cruzi proteasome chymotrypsin-like activity (TcProtChymo) assay.; note: in the data most compounds retested in dose-response had high values; type: functional; details: 9.37 µM
# T3 sequence (whole entry): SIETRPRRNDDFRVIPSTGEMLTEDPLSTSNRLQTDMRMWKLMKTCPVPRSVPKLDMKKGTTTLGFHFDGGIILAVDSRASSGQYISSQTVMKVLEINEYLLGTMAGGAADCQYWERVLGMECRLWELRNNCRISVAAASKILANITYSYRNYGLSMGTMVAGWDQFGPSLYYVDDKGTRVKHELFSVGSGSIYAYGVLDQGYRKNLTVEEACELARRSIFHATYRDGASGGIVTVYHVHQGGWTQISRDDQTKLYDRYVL
# [8] = species: Homo sapiens; test: To identify inhibition of the IFN signalling (Jak-Stat) pathway via expression of an eGFP reporter gene under the control of an IFN-stimulated response element (ISRE) containing MxA promoter.; type: functional; details: 30 µM
# [9] = target: T4, Tyrosyl-tRNA synthetase, putative (Trypanosoma cruzi (strain CL Brener)) (UniProt Q4DSP6); test: Trypanosoma cruzi tyrosyl tRNA synthetase (TcYRS) _High Tyrosine SOP; type: functional; details: 30 µM; note: in the data most compounds retested in dose-response had high values
# T4 sequence (whole entry): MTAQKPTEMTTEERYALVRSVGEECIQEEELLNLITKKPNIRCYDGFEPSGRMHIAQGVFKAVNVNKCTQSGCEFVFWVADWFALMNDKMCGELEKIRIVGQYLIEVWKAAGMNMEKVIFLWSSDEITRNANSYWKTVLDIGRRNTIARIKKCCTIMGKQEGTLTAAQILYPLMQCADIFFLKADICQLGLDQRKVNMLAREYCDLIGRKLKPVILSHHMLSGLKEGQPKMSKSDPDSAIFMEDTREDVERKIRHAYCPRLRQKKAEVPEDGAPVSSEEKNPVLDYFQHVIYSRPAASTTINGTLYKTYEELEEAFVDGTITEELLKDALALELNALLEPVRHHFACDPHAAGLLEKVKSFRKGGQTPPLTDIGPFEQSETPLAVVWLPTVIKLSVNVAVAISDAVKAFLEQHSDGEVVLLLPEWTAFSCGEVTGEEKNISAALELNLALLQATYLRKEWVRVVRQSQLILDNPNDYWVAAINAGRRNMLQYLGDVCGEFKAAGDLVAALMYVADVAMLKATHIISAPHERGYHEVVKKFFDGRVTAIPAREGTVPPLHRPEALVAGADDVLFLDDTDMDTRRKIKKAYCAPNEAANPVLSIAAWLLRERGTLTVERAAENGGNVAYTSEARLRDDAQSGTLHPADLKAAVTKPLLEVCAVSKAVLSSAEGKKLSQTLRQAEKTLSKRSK
# [10] = target: T4, Tyrosyl-tRNA synthetase, putative (Trypanosoma cruzi (strain CL Brener)); test: Trypanosoma cruzi tyrosyl tRNA synthetase (TcYRS) SOP; type: functional; details: 30 µM
# [11] = target: Chromo domain-containing protein 1 (Saccharomyces cerevisiae (strain ATCC 204508 / S288c) (Baker's yeast)) (UniProt P32657); test: ScCHD-1 Enzyme Inhibition Assay; type: functional; details: 30 µM; note: in the data most compounds retested in dose-response had high values
# Sequence of Chromo domain-containing protein 1 (Saccharomyces cerevisiae (strain ATCC 204508 / S288c) (Baker's yeast)) (P32657 whole entry, the tested form may be a part): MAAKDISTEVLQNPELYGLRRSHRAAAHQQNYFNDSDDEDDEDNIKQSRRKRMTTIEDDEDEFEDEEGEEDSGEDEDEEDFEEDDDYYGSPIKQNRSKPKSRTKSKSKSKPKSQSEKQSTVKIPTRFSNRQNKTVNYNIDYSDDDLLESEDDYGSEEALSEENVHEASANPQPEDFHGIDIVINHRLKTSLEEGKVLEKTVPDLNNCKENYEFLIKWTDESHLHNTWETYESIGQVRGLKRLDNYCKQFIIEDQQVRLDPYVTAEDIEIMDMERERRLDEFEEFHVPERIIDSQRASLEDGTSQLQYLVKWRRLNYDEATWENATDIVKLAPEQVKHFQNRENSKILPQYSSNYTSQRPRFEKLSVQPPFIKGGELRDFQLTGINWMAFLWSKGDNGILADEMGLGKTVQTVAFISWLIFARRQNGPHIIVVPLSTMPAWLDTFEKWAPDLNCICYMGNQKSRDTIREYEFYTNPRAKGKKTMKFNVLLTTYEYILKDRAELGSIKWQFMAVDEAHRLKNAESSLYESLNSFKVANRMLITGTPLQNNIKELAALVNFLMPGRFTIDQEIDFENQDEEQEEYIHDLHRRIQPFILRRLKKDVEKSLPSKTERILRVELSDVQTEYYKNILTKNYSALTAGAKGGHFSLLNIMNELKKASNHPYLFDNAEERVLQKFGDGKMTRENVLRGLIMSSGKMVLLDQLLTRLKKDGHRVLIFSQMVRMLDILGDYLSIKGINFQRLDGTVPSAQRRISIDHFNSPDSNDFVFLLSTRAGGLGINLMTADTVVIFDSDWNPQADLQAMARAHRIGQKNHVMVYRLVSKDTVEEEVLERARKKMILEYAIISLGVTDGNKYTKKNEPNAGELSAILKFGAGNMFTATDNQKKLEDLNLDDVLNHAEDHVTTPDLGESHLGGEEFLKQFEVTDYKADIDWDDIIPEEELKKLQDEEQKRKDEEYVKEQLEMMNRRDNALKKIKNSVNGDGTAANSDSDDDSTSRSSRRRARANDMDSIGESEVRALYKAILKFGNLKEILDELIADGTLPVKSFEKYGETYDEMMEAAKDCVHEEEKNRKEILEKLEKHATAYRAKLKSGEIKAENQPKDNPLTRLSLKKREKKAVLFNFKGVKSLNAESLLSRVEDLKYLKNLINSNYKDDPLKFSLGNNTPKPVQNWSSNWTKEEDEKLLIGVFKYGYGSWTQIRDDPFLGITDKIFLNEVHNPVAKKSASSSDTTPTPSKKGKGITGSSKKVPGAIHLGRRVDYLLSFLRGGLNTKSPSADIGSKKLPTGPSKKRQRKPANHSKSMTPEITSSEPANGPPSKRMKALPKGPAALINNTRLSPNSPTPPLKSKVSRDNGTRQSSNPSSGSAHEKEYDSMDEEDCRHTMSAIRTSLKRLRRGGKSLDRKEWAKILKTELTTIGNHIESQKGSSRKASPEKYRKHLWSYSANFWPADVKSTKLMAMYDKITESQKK
# Sequence of Protein translocase subunit SecA (Escherichia coli (strain K12)) (P10408 whole entry): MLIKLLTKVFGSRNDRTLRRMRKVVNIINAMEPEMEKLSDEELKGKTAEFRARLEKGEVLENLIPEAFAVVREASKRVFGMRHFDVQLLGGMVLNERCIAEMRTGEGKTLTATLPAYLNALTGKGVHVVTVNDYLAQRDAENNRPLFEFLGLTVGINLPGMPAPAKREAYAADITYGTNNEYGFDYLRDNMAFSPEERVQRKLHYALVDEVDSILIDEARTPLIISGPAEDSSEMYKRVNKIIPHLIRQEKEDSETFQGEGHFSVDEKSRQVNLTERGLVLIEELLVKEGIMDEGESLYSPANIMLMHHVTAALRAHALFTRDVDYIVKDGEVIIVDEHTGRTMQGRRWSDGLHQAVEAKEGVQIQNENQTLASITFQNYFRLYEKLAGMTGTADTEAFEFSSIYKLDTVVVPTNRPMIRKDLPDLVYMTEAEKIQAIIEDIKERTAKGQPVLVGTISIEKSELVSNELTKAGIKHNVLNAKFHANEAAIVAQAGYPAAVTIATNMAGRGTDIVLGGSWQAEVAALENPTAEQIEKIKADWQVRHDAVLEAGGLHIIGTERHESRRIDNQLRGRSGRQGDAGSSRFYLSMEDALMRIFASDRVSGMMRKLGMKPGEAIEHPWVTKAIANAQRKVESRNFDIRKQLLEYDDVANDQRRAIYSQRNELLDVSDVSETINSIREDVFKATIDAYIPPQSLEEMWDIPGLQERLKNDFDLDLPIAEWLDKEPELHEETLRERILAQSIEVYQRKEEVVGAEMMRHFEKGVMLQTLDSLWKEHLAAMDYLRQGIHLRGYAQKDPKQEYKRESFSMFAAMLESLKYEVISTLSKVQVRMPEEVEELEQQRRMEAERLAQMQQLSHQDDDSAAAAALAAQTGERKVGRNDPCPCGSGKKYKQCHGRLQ
# Sequence of Sialic acid-binding Ig-like lectin 9 (Homo sapiens) (Q9Y336 whole entry): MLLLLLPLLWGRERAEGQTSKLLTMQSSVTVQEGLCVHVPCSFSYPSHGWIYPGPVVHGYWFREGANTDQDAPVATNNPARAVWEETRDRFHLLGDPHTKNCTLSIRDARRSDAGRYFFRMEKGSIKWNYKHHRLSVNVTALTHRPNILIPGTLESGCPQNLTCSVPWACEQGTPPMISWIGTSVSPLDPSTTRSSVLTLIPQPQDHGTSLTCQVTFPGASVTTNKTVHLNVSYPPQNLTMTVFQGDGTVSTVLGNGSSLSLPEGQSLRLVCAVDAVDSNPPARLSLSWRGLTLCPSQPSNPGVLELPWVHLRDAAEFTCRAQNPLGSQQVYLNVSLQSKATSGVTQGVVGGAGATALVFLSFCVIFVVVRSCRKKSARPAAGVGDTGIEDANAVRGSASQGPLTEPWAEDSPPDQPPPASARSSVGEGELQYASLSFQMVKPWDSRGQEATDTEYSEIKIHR
SMILES,Percent Effect [1],Percent Effect [2],Percent Effect [3],Percent Effect [4],Percent Effect [5],Percent Effect [6],Percent Effect [7],Percent Effect [8],Percent Effect [9],Percent Effect [10],Percent Effect [11]
O=C(NCC1CC1)[C@H]1C[C@H]2OCC[C@H]2N(CCc2ccccc2)C1,-3.05%,2.7%,0.431%,-3.87%,-5.96%,-1.59%,16.4%,0.915%,2.16%,5.13%,-1.91%
CC1c2ncc(CN3CCN(C)CC3)n2CCN1Cc1cccnc1 (stereo not given),-2.48%,8%,-3.01%,1.22%,5.41%,-51.8%,7.35%,-9.88%,5.21%,5%,-7.93%
CN(C)C(=O)c1ccc2c(c1)N(C)C(CC(=O)NC(C)(C)CO)CO2 (stereo not given),-8.01%,-4.17%,-3.33%,3.27%,-2.82%,-2.21%,10.7%,-2.49%,-2.1%,-5.13%,0.823%
CCc1ncc(CN(C)C(=O)Nc2cccnc2N2CCCC2)s1,-6.28%,13.2%,-27.9%,8.15%,7.38%,1.8%,10.4%,-11.4%,5.42%,13.6%,-1.2%
COc1ccc(-n2ccc(C(=O)N3CCN(C)CC3C)n2)cc1 (stereo not given),-5.91%,10.4%,5.54%,7.32%,0.374%,-0.712%,-0.676%,3.45%,8.74%,14.6%,-5.54%
Cc1nc(CN2CCc3cncnc3C2)oc1C,-0.217%,2.74%,-102%,7.08%,5.09%,16.8%,3.55%,2.92%,2.15%,12.5%,-7.36%
Cc1cc(CN2CCN(CC(O)c3ccccc3)CC2)no1 (stereo not given),-5.4%,10.1%,-4.74%,1.14%,7.65%,2.28%,-0.0819%,-14.5%,6.4%,13.9%,-1.57%
CN(CCCc1ccccc1)Cc1nc2c(cnn2C)c(=O)[nH]1,-1.94%,8.11%,-7.46%,-2.26%,-7.26%,2.4%,5.95%,18.9%,4.43%,13.6%,-1.12%
NC(=O)COc1ccc(CNCc2ccc(F)c(F)c2)cc1,-4.2%,6.94%,2.35%,-0.752%,0.486%,3.53%,11.2%,-7.28%,7.37%,7.69%,-2.75%
CC(=O)c1cccc(OCCCC(=O)N(C)CCc2ccncc2)c1,-2.19%,8.11%,-3.93%,2.37%,3.67%,-1.91%,16.4%,16.1%,8.99%,17.1%,-2.34%
COc1cccc(CN2CCN(C(=O)CN3CCOCC3)CC2)n1,0.629%,-10.5%,-3.06%,3.57%,4.76%,3.6%,4.99%,7.19%,2.46%,6.17%,2.89%
Fc1ccc(CCN2CCC(c3nnc(-c4cccnc4)o3)CC2)cc1,-1.2%,1.35%,6.27%,-6.66%,-0.988%,-5.8%,18.9%,19.1%,3.23%,9.09%,-14%
CC1(NC(=O)Cc2csc(C(C)(C)C)n2)CCS(=O)(=O)C1 (stereo not given),-7.31%,19.2%,-17.7%,20.2%,9.01%,7.27%,13.7%,17.5%,4.3%,17.5%,-4.8%
Cc1nc(CN2CCCN(C(=O)c3ccccn3)CC2)oc1C,-1.98%,7.79%,0.524%,-0.904%,-0.686%,4%,10.8%,33%,2.86%,11.8%,-5.21%
CNc1cccc(C2CCCN(C(=O)c3ccncc3)C2)n1 (stereo not given),-4.49%,6.76%,12.2%,0.305%,4.74%,-0.232%,8.27%,-2.26%,6.45%,11.7%,-14.3%
CCN(CC)CCNC(=O)c1cc(C(C)C)nc(N2CCCC2)n1,-0.4%,20%,1.03%,-8.5%,2.55%,-24.1%,12.8%,20.4%,0%,12.8%,80.8%
Cn1ccnc1COc1ccc(CO)cc1,-1.04%,5.2%,-1.87%,-8.74%,-5.06%,8.19%,6.59%,36.8%,3.88%,14.6%,-8.46%
N#CCCN(C(=O)CN1CCCC1Cc1ccccc1)c1ccccc1 (stereo not given),-5.2%,2.7%,-1.32%,26.1%,4.1%,10.8%,5.33%,0.149%,11.9%,13.4%,-6.86%
CNc1cc2c(nn1)CCN(C(=O)c1ccc(-n3nccc3C)cc1)C2,-3.9%,7.79%,-0.653%,-3.32%,6.56%,-1.9%,11.4%,14.4%,6.67%,9.41%,-16.2%
Cc1ccc(-c2cc(CNC(=O)N3CCOC(C)C3)on2)cc1 (stereo not given),0.724%,8.11%,7.2%,-10.1%,-4.92%,3.88%,7.54%,20.6%,6.93%,13.4%,-5.48%
